Results on 91 compounds are retold here after PubChem BioAssay AID1851 (National Center for Advancing Translational Sciences (NCATS), 2009).

Each structure is given as a SMILES string. In all, about 16,000 compounds went through this assay and about 5,100 (32%) were called active. Not shown: some 25% with an inconclusive outcome. The list shows a part of the results. Values without a mark were called inactive. The call rests on the fitted dose curve; in most records, active means well fitted curve in the direction sought with a large enough effect; inconclusive means small, poorly fitted or top-dose-only effect, or effect the other way; inactive means no such curve, though single readings can be large or run the other way.
On the % scale 0 is the no-effect control and ±100 the full control effect.

The target in this experiment is Cytochrome P450 3A4 (Homo sapiens) (UniProt P08684). In words: Cytochrome panel assay with activity outcomes. Conditions: recombinant CYP, pro-luciferin dealkylation, luminescence, p450-cyp3a4; series mostly up to 57.1 µM; activity, negative = inhibition: at the top concentration.
Chain of Cytochrome P450 3A4 (Homo sapiens) (P08684 whole entry, looked up): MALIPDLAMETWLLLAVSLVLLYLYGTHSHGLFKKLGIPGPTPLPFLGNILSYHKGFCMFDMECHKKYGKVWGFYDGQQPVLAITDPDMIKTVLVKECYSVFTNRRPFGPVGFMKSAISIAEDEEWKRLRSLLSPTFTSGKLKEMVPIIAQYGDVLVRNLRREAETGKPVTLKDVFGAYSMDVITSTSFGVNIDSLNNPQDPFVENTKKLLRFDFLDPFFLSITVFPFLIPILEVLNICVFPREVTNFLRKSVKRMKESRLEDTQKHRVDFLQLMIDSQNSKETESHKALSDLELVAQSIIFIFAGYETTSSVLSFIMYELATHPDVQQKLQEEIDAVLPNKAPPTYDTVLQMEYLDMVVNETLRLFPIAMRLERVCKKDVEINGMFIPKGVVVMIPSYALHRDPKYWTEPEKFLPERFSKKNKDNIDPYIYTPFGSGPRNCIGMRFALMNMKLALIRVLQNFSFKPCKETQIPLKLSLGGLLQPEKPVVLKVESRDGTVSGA
The term AC50 denotes the concentration at which the activity in the assay is half-maximal. Take `CCn1c(SCc2cccc(C)c2)nnc1-c1ccc(C)cc1`: the AC50 is 8.91 µM (active).
With `COc1ccc(NC(=O)c2ccc3c(=O)n(Cc4ccco4)c(=S)[nH]c3c2)c(OC)c1`, the “activity, negative = inhibition” value was -27%.
Same read-out and setting: the same measure for `CCOC(=O)c1cc2c(=O)n3ccccc3nc2n(CCCOC)c1=NC(C)=O`: 11.8%.
Regarding `COc1ccc(-n2c(=O)c(-c3cccs3)nc3cnc(OC)nc32)cc1`, the AC50 is 7.94 µM (active).
For the compound `Cn1c(=O)c2[nH]c(-c3ccccc3)nc2n(C)c1=O`, the “activity, negative = inhibition” value was -14.6%.
On to `CC1(C)CC(=O)C2=C(C1)N(c1ccc(F)cc1)C(N)=C(C#N)C2c1cccs1` (stereo unspecified), for which the AC50 is 1 µM (active).
Regarding `Cc1cc(C(=O)CSc2nnc(-c3ccccc3)o2)c(C)n1CC1COc2ccccc2O1` (stereo unspecified), the AC50 was 2.24 µM (active).
Turning to `COC(=O)c1sccc1NC(=O)CSc1cc(Cl)ccc1Cl`, the AC50 was 22.4 µM (active).
For the compound `COc1ccc(NC(=O)CSC2=NC(=O)CC(C)=N2)cc1`, the “activity, negative = inhibition” value was -14.6%.
Consider `CCc1ccccc1NC(=O)c1ccc(-n2c(C)ccc2C)cc1`, for which the AC50 was 17.8 µM (active).
Take `Cc1n[nH]c(C)c1S(=O)(=O)N1CCC(C(=O)O)CC1`: the “activity, negative = inhibition” value was 3.15% [at 11.4 µM].
Same read-out and setting: the value for `COc1ccc2nc(NCN3C(=O)c4ccccc4C3=O)sc2c1` was -27.9% [at 11.4 µM]; that for `CCCCCc1nnc(NC(=O)C(=O)OCC)s1` was 1.6% [at 2.29 µM].
Still for that read-out and setting: the value for `Cc1cc(C)c(C#N)c(SCC(=O)C(C)(C)C)n1` was -0.356% [at 2.29 µM].
Take `Cc1ccc(S(=O)(=O)N2CCOCC2)cc1NC(=O)COC(=O)CCC(=O)c1cccs1`: the AC50 is 11.2 µM (active).
On the same count and under the same terms, the value for `N#Cc1cccc(-c2nc(NCCN3CCOCC3)c3ccccc3n2)c1` was 12.6 µM (active).
Regarding `C#CCSc1nnc(-c2cc3c(C(F)(F)F)nn(C)c3s2)n1C`, the AC50 is 7.94 µM (active).
As to `CCOc1ccc(CCNC(=O)C2CC(=O)N(C3CCCC3)C2)cc1OCC` (stereo unspecified), the AC50 is 14.1 µM (active).
With `Cc1ccc(-c2cc(C(=O)NCc3ccco3)c3ccccc3n2)s1`, the AC50 is 10 µM (active).
Turning to `COC(=O)N1CCC2(CCN(C(=O)Nc3ccccc3)CC2)CC1`, the “activity, negative = inhibition” value is 18.1%.
Same read-out and setting: the value for `O=C(CN1CCCCC1)Nc1cccc([N+](=O)[O-])c1` was 22.9%.
On to `Nc1ncnc2nc(N3CCN(CCO)CC3)[nH]c12`, for which the activity, negative = inhibition was -3.68% [at 11.4 µM].
On the same count and under the same terms, the value for `CCNc1ncc2nc(-c3ccc(F)cc3)c(=O)n(C)c2n1` was 7.57%; that for `Cc1sc(N/N=C/C=C/c2ccccc2)nc1-c1ccccc1` was -9.33% [at 11.4 µM]; that for `CC1=CC(=O)C=CC1(C)C(Cl)(Cl)Cl` (stereo unspecified) was 2.38% [at 2.29 µM].
With `O=C(CN(Cc1ccco1)C(=O)c1ccccc1)Nc1ccc(Cl)c(Cl)c1`, the AC50 is 17.8 µM (active).
On to `COc1ccccc1CNC(=O)CSc1nc2nc(C)cc(C)n2n1`, for which the AC50 was 14.1 µM (active).
Still for that read-out and setting: the same measure for `CCC(=O)NC(=S)Nc1ccc(NC(=O)COc2ccc(Cl)cc2Cl)cc1`: 12.6 µM (active).
`C#CCCCO/N=C1/C[C@@H](O)[C@@H](O)[C@@H]2[C@@H]3C(=O)N(CC)C(=O)[C@H]3CC[C@H]12`: the activity, negative = inhibition is -27.7% [at 11.4 µM].
`CCCCOC(OCCCC)[C@H](O)CSc1ccc2ccccc2c1`: the AC50 was 5.01 µM (active).
With `C[N+](C)(C)CCCCCNCC12CC3CC(CC(C3)C1)C2`, the “activity, negative = inhibition” value was -10.3%.
Take `COCCn1c(=O)c(-c2cc(F)cc(F)c2)nc2cnc(Nc3cccc(OC)c3)nc21`: the AC50 was 7.94 µM (active).
Regarding `Cc1ccc(C2NC(c3ccc(C)cc3)C(C)C(=NO)C2C)cc1` (stereo unspecified), the AC50 was 14.1 µM (active).
As to `O=C1CC(c2ccc3c(c2)OCO3)CN1` (stereo unspecified), the activity, negative = inhibition was -2.08% [at 2.29 µM].
For the compound `CCOC(=O)C(C)CC(C)C(=O)N1CCOCCN(C(=O)C(C)CC(C)C(=O)OCC)CCOCC1` (stereo unspecified), the AC50 was 11.2 µM (active).
For the compound `COc1ccc(-n2nnnc2SCC(=O)Nc2ccccc2)cc1`, the AC50 is 14.1 µM (active).
With `O=C(NCC1CCCO1)C1CCC(=O)N1CCc1ccccc1` (stereo unspecified), the “activity, negative = inhibition” value was -13.8%.
The same measure, in the same setting: the same measure for `N#Cc1cccc(-c2ccc3ncnc(NC4CCNCC4)c3c2)c1`: -28.7%.
As to `Cc1ccc(S(N)(=O)=O)cc1NC(=O)/C=C/c1cccs1`, the “activity, negative = inhibition” value was -17.8%.
Same read-out and setting: the value for `CCOC(=O)COc1c(OC)cc(Cl)cc1C1Nc2ccccc2C(=O)N1c1ccc(F)cc1` (stereo unspecified) was 1.4%.
On the same count and under the same terms, the value for `Cc1cccc(NC(=S)NNC(=O)CCn2cc(C)cn2)c1` was 17%.
As to `O=C(O)c1ccc([N+](=O)[O-])c(P(=O)(O)O)c1`, the activity, negative = inhibition was -2.76% [at 11.4 µM].
In the case of `COc1ccc(S(=O)(=O)N/N=C(/C)c2cccc(NC(=O)c3ccccc3Cl)c2)cc1`, the concentration at half-maximal activity (AC50) was 2.24 µM (active).
Regarding `CC(C)(CNC(=O)c1ccc([N+](=O)[O-])c(Cl)c1)CNC(=O)c1ccc([N+](=O)[O-])c(Cl)c1`, the AC50 was 8.91 µM (active).
Regarding `O=S(=O)(c1ccccc1)N1CCC2(CCN(Cc3ccccc3)CC2)CC1`, the “activity, negative = inhibition” value was -5.59%.
As to `COC(=O)c1ccc(Cl)c(NC(=O)c2ccc(-c3ccccc3)cc2)c1`, the activity, negative = inhibition was 0.213% [at 2.29 µM].
With `CCC[C@@H]1C[C@@]1(CCC)C(NS(=O)(=O)c1cccc2cccnc12)c1ccc(Cl)cc1` (stereo partly specified), the AC50 is 0.794 µM (active).
Take `COC(=O)N1CCC2(CC1)CCN(c1ccncc1)CC2`: the “activity, negative = inhibition” value was -26.8%.
As for `CCNc1nc(NCC)nc(ON=C(C)C)n1`, the “activity, negative = inhibition” value is -10.1%.
Same read-out and setting: the value for `Cn1c(=O)c2[nH]c(-c3ccc(S(=O)(=O)O)cc3)nc2n(C)c1=O` was -4.3%.
In the case of `Cc1ccc(C)c(/C(O)=C2\C(=O)C(=O)N(Cc3cccnc3)C2c2cccnc2)c1` (stereo unspecified), the AC50 entry is “inactive”.
Same read-out and setting: the same measure for `COC(=O)N1CCC[C@@]2(CCN(C(=O)Nc3cccc(C#N)c3)C2)C1`: “inactive”; for `Clc1ccccc1-c1ccc2ncnc(NCc3cccnc3)c2c1`: 2 µM (active).
The same measure, in the same setting: the same measure for `CCCNC(=O)OC[C@@H]1O[C@H](CCO/N=C2\c3cc(OC)ccc3O[C@H](c3cccc(OC)c3)[C@H]2O)C=C[C@@H]1Oc1ccc(OC)cc1`: 5.01 µM (active).
With `CCc1sc(-c2c(C#N)c(N)nc3c2CCCCCC3)cc1[N+](=O)[O-]`, the activity, negative = inhibition is -20.1% [at 2.29 µM].
Same read-out and setting: the value for `COc1ccc(NC(=O)N2CC3(CCN(C(=O)c4cnccn4)CC3)C2)cc1` was -7.85%.
Turning to `CNC(=O)[C@H](C)[C@@H]1C[C@@]1(C)[C@@H](NC(=O)OCc1ccccc1)c1ccccc1`, the AC50 was 2.51 µM (active).
For the compound `COc1ccc(/C=N/N(C(C)=O)c2nc(-c3ccc(C)cc3)cs2)cc1`, the “activity, negative = inhibition” value is 3.8%.
Same read-out and setting: the value for `CC(C)N(CCNC(=O)C1CCN(S(=O)(=O)N2CCOCC2)CC1)Cc1ccccc1` was 22.3%; that for `CO[C@H]1COC(=O)C/C=C\[C@@H](C)[C@H](OC)COC(=O)[C@H]2CCCN2C(=O)C/C=C\[C@@H]1C` was -29.5% [at 11.4 µM]; that for `Cc1nc(SCC(=O)c2cc3ccccc3oc2=O)c(C#N)c(C)c1C(=O)Nc1ccccc1` was 25.5%.
Take `CCOc1ccc(-n2c(SCC(=O)Nc3ccc4c(c3)OCCO4)nc3c(c2=O)SCC3)cc1`: the “activity, negative = inhibition” value is -11.1%.
On the same count and under the same terms, the same measure for `O=C(O)/C=C1\NC(=O)c2ccccc21`: -4.69%.
Turning to `CC(CC(=O)O)CC(=O)Nc1ccc(S(N)(=O)=O)cc1` (stereo unspecified), the activity, negative = inhibition was -4.05% [at 2.29 µM].
In the case of `Nc1nc2c(c(=O)[nH]1)N(C=O)[C@H](CNc1ccc(C(=O)N[C@@H](CCC(=O)O)C(=O)O)cc1)CN2`, the activity, negative = inhibition is -2.19% [at 25.6 µM].
The same measure, in the same setting: the value for `Cc1ccccc1OCC(=O)OC1CCN(C)CC1` was 17.6%; that for `COc1cc(C)cc(OC)c1/C=C\C(=O)O` was -4.32% [at 11.4 µM].
As to `CCC(=O)Nc1ccccc1C(=O)OCC(=O)c1cccc2ccccc12`, the AC50 is 11.2 µM (active).
Regarding `Cc1c2c(nc3ccccc13)-c1cccc(=O)n1C2`, the AC50 was 12.6 µM (active).
`Cc1cccc(N2CCN(C(=O)CSCc3c(C)noc3C)CC2)c1C`: the AC50 is 3.98 µM (active).
For `O=c1c(-c2cccs2)nc2cnc(N3CCNCC3)nc2n1Cc1cccs1`, the AC50 is 2.51 µM (active).
`O=C(O)C(Cc1cccs1)C(=O)O`: the activity, negative = inhibition is -8.79% [at 11.4 µM].
On the same count and under the same terms, the value for `CCNc1ncc2ncc(=O)n(C[C@H]3CCCO3)c2n1` was -21%; that for `COC(=O)[C@H](C)NC(=O)[C@@H](C)CO` was -19.6% [at 11.4 µM].
For `C[C@@H](C(=O)Nc1ccc2ccccc2c1)[C@@H]1C[C@@]1(C)[C@@H](N)c1ccccc1`, the AC50 is 7.94 µM (active).
On the same count and under the same terms, the same measure for `COc1ccc(-c2cnnn2-c2ccc(NC(=O)c3ccco3)cc2)cc1OC`: 1 µM (active).
Consider `OCCN(CO)CO`, for which the activity, negative = inhibition was -1.86% [at 11.4 µM].
As for `CCCn1c(=O)c2[nH]c(-c3ccc(OCC(=O)NCCN)cc3)nc2n(CCC)c1=O`, the AC50 is 2.51 µM (active).
For `CCOC(=O)c1c(NC(=O)/C=C/c2ccc3c(c2)OCO3)sc(C)c1C`, the “activity, negative = inhibition” value is 18%.
On the same count and under the same terms, the same measure for `CC(C)OC(=O)c1cccc(C(=O)Oc2ccc(Br)cc2)n1`: 3%.
For the compound `COc1ccc(/C(O)=C2/C(=O)C(=O)N(CCN3CCOCC3)C2c2ccc(C)cc2)cc1` (stereo unspecified), the “activity, negative = inhibition” value was -8.55%.
The same measure, in the same setting: the value for `O=C(O)c1nnsc1-c1csnn1` was -19.7% [at 11.4 µM].
Turning to `CC(C(=O)Nc1ccccc1Sc1ccccc1)N(c1ccccc1)S(C)(=O)=O` (stereo unspecified), the AC50 was 5.01 µM (active).
As for `C[C@@H]1/C=C\CC(=O)OC[C@H](C)C(=O)N[C@@H](C)C(=O)OC1`, the activity, negative = inhibition was -13.1% [at 11.4 µM].
Still for that read-out and setting: the same measure for `CCS(=O)(=O)c1ccc(O)c(NC(=O)Nc2ccccc2)c1`: -25.1%.
In the case of `COCCCNC(=O)CCC(=O)Nc1ccc2nc(N3CCOCC3)cc(C)c2c1`, the AC50 was 12.6 µM (active).
On to `O=C(O)CC(c1ccccc1)n1cnnn1` (stereo unspecified), for which the “activity, negative = inhibition” value was 19%.
As for `CC1(C)Cc2c(sc3nc(-c4ccccc4)n(N)c(=O)c23)CO1`, the “activity, negative = inhibition” value was -13.6%.
`Cc1noc(C)c1-c1cncnc1N(C)Cc1ccco1`: the AC50 is 3.16 µM (active).
As for `Cc1ccccc1N1CCN(S(=O)(=O)C[C@@]23CC[C@H](C[C@H]2NC(=O)[C@@H](N)CCS(C)(=O)=O)C3(C)C)CC1`, the AC50 was 3.16 µM (active).
As to `COc1ccc(-c2nc(N)c3ncn([C@H]4O[C@@H](CO)[C@@H](O)[C@@H]4O)c3n2)cc1`, the activity, negative = inhibition is -0.494% [at 11.4 µM].
